Rows were chosen to be rich in hits. Some 19% of all compounds tested hit in one or more screens of this group.
HT1080 IDH1KD tx = qHTS for induction of synthetic lethality in tumor cells producing 2HG: qHTS for the HT-1080-IDH1KD cell line; HT-1080 IDH1 knockdown viability, ATP luminescence, 48 h; Potency, µM (titrated, usually from 46.1 µM), for inactives: top-dose activity, negative = toxicity, usual class: cytotoxic; 2% of 360,000 active; AID 686971, 2013;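 further: 0% = DMSO wells and -100% = cell-free medium wells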
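Assay cells: HT-1080 with IDH1 knockdown, 750 per well, RPMI/5% FBS. Exposure: 48 h at 37 °C following 2 h pre-incubation. Read: CellTiter-Glo luminescence; fitted concentration-response, curve class assigned.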
TDP1 cell CPT = qHTS for Inhibitors of human tyrosyl-DNA phosphodiesterase 1 (TDP1): qHTS in cells in presence of CPT; chicken DT40 Tdp1-/-;hTDP1 cells + 20 nM CPT, ATP luminescence, 48 h; Potency, µM (titrated, usually from 46.2 µM), for inactives: at the highest dose activity change, negative = growth inhibition, hits mostly inhibitors; 12% of 420,000 active; AID 686979, 2013; further: nearly all actives have a fitted effect of over 55% in size
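Cell growth measured by CellTiter-Glo luminescence after a minimum 48 h, 37 C compound exposure with 20 nM CPT in Tdp1-knockout DT40 cells stably expressing hTDP1, seeded 400/well; qHTS titration format.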
TDP1 cell noCPT = qHTS for Inhibitors of human tyrosyl-DNA phosphodiesterase 1 (TDP1): qHTS in cells in absence of CPT; Potency, µM (highest dose often 46.2 µM), for inactives: at the highest dose activity change, negative = growth inhibition, most hits filed as inhibitors; DT40 Tdp1-/- hTDP1 cells, no CPT, ATP luminescence, 48 h; 15% of 420,000 active; further: nearly all actives have a fitted effect of over 55% in size
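Seeded 400 DT40-hTDP1 cells/well (vehicle DMSO, no 20 nM CPT); pinned compounds; ≥48 hr at 37 °C; CellTiter-Glo luminescence as viability measure.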
KB-V1 MDR tox = qHTS assay for MDR1-selective chemotherapeutics: Primary screen using the drug-selected MDR subline cells KB-V1; AID 1347076, 2019; KB-V1 MDR cells viability, CellTiter-Glo, 72 h; 3.4% of 400,000 active; Potency, µM (doses to about 46.1 µM), usual class: cytotoxic; further: nearly all actives have a fitted effect of over 60% in size
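KB-V1, DMEM (no phenol red) + 10% FBS; cpd pin-transferred, titration series; 72 h, 37 degrees C; CellTiter-Glo, luminescence. Data normalized, curve-fit.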
HT1080-NT tox = qHTS for induction of synthetic lethality in tumor cells producing 2HG: qHTS for the HT-1080-NT fibrosarcoma cell line. 1.6% of 360,000 active. AID 686970, 2013. HT-1080-NT fibrosarcoma viability, CellTiter-Glo ATP luminescence, 48 h. Potency, µM (doses to about 46.1 µM), inactives show at the highest dose activity, negative = less viability, actives largely listed as cytotoxic;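 further: NT is the 2HG producing partner of a matched IDH1 knockdown line; 0% = DMSO-treated cells and -100% = media-only wells without cells; nearly all actives have a fitted effect of over 55% in size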
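HT-1080-NT fibrosarcoma cells (2HG-overproducing), 750 cells/well in RPMI with 5% FBS, dosed after 2 h and incubated 48 h at 37C. CellTiter-Glo luminescence normalized to DMSO and no-cell wells; concentration-response curves fitted and classed.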
KB-3-1 cytotox = qHTS assay for MDR1-selective chemotherapeutics: Primary screen using the parental adenocarcinoma cell KB-3-1; 1.4% of 400,000 active; KB-3-1 viability, CellTiter-Glo ATP luminescence, 72 h; Potency, µM (doses to about 46.1 µM), actives largely listed as cytotoxic; AID 1347075, 2019; further: nearly all actives have a fitted effect of over 60% in size
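KB-3-1 cells, DMEM (no phenol red) + 10% FBS; compound by pin transfer, 72 h, 37 °C. Readout: CellTiter-Glo luminescence after 10 min. Data normalized, curve-fitted.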
Numbers without * were called inactive; i = inactive; ? = inconclusive; . = no result shown; ! = not active in a repeat. The call rests on the fitted dose curve; in most records, active means well fitted curve in the direction sought with a large enough effect; inconclusive means small, poorly fitted or top-dose-only effect, or another doubt; inactive means no such curve, though single readings can be large; an effect the other way counts as inactive or inconclusive. Unless noted, on the % scale 0 is the no-effect control and ±100 the full control effect; potency means the concentration at half of the fitted maximal effect.

SMILES	HT1080 IDH1KD tx	TDP1 cell CPT	TDP1 cell noCPT	KB-V1 MDR tox	HT1080-NT tox	KB-3-1 cytotox
COc1ccc(-c2cc(C(F)(F)F)n3nc(C(=O)Nc4cccc(Cl)c4Cl)cc3n2)cc1OC	.	-5%	-3%	i	.	i
COc1ccc(-c2nc(CN3CCN(c4ncnc5ccccc45)CC3)c(C)o2)c(OC)c1	-23%	8.2µM*	5.8µM*	i	-16%	?
COc1ccccc1NC(=O)COC(=O)Cn1c(C)csc1=O	0%	-7%	?	i	-5%	i
COc1ccccc1/C=C/c1nc(C#N)c(NCCc2ccccc2)o1	.	?	16µM*	.	.	.
Cc1nn(S(=O)(=O)c2ccc(C(C)C)cc2)c(C)c1S(=O)(=O)N1CCCCCC1	.	-5%	2%	?	.	i
COc1ccc(NCc2nnc(SCC#N)n2-c2ccccc2OC)cc1	-4%	?	16µM*	?	-13%	i
O=c1c(S(=O)(=O)c2ccccc2)cn(Cc2ccc(F)cc2)c2cc(N3CCOCC3)c(F)cc12	.	21µM*	15µM*	i	.	i
COc1cccc(CNC(=O)c2ccc3nc(CCc4ccccc4)oc3c2)c1OC	.	-23%	?	i	.	i
C=CCNC(=O)/C(=C/c1cn(-c2ccccc2)nc1-c1cccc([N+](=O)[O-])c1)NC(=O)c1ccccc1	11%	-13%	?	16µM*	5%	i
COc1ccc(N2C(=O)c3ccccc3NC2c2ccc(OC)c(COc3ccc(NC(C)=O)cc3)c2)cc1 (stereo unspecified)	.	?	?	i	.	i
CC(C)(C)NC(=O)C(c1ccco1)N(C(=O)Cn1nnc(-c2ccc(F)cc2)n1)c1cccc(F)c1 (stereo unspecified)	6%	?	21µM*	i	4%	i
Cc1ccc2nc(/C(C#N)=C\c3cc(O)ccc3[N+](=O)[O-])[nH]c2c1	-24%	-8%	-22%	i	-5%	i
Cc1ccc(NC(=O)COC(=O)CC2CCCC2)cc1F	8%	14%	0%	i	7%	i
Cc1cccc(CSc2cn(CC(=O)N3CCCC3)c3ccccc23)c1	.	26µM*	16µM*	.	.	.
Cn1c(SCC(=O)N2c3ccccc3Sc3ccccc32)nc2ccccc21	-3%	?	?	?	-5%	i
CC(=O)c1nn(-c2cccc(Br)c2)cc1C(=O)c1ccc(Cl)cc1	?	?	7.3µM*	i	?	i
c1cncc(-c2nc(NCCCN3CCOCC3)c3c4c(sc3n2)CCC4)c1	?	?	23µM*	i	18µM*	?
O=C(O)CN1C2=NCCCN2c2ccccc21	19%	15%	2%	i	19%	i
O=C(Cn1cnc2c(nnn2Cc2ccc(F)cc2)c1=O)N1CCCc2ccccc21	1%	?	?	16µM*	3%	i
C/C(N)=C(/C#N)C(=O)CN1C(=O)NC(Cc2c[nH]c3ccccc23)C1=O (stereo unspecified)	2%	4%	20%	i	0%	i
COc1cccc(NC(=O)Cn2c(=O)oc3cc(S(=O)(=O)N4CCCCC4)ccc32)c1	.	?	?	i	.	?
O=[N+]([O-])c1ccc(CSc2ccc(S(=O)(=O)N3CCCC3)cn2)cc1	-11%	?	23µM*	i	-16%	i
Cc1ccc(Cl)cc1N1CCN(C(=O)C2CCN(Cc3nc(-c4cccc(Cl)c4)oc3C)CC2)CC1	.	?	15µM*	?	.	?
COc1ccc(/C=N/NC(=O)c2cc(-c3cccn3C)n[nH]2)cc1OC	10%	?	18µM*	i	11%	i
CCc1ccc2[nH]c3nc(N/N=C/c4cccc(O)c4)nnc3c2c1	9.2µM*	-2%	0%	i	?	?
SMILES	HT1080 IDH1KD tx	TDP1 cell CPT	TDP1 cell noCPT	KB-V1 MDR tox	HT1080-NT tox	KB-3-1 cytotox
CC1=C([N+](=O)[O-])C(c2ccc(Cl)cc2)NC(=O)N1C (stereo unspecified)	-4%	6.5µM*	5.8µM*	i	0%	i
CCOC(=O)CC1C(=O)NCCN1C(=O)c1ccc(Cl)c(Cl)c1 (stereo unspecified)	13%	10%	-1%	i	15%	i
CC(=O)Nc1ccc(/C=C/c2nc(-c3ccccc3O)n[nH]2)cc1	-8%	?	29µM*	i	-18%	i
CCn1c2ccccc2c2nnc(SCc3ccc(C(=O)OC)o3)nc21	-15%	18µM*	23µM*	?	-7%	i
CCOc1cc(/C=C2/SC(=S)NC2=O)ccc1OC(=O)c1ccco1	?	23µM*	12µM*	i	12µM*	i
O=C(Nc1ccon1)c1ccc(F)c(S(=O)(=O)N2CCCCC2)c1	-17%	-8%	?	i	-10%	i
CN(C)S(=O)(=O)c1cccc(NC(=O)CC23CC4CC(CC(C4)C2)C3)c1	-14%	23µM*	21µM*	i	-8%	i
CN1c2ccccc2C2(C)CCCC3=Cc4cccc([N+](=O)[O-])c4OC312 (stereo unspecified)	-19%	?	16µM*	?	-3%	?
O=C(Nc1ccccc1)Nc1ccccc1	-5%	18µM*!	?	i	-5%	?
CSc1ccc(CCNC(=O)CCc2c(C)nc3ncnn3c2C)cc1	.	10%	4%	i	.	i
Nc1[nH]c(=S)[nH]c(=O)c1N	.	3%	8%	i	.	i
Cc1noc(C)c1COc1ccc(CC(=O)NCc2ccccc2)cc1	1.2µM*	0.65µM*	0.52µM*	?	?	?
CCC(=O)Nc1ccc(S(=O)(=O)NC[C@H]2O[C@@H](n3cnc4c(=O)[nH]c(N)nc43)[C@H](O)[C@@H]2O)cc1	22%	10%	21%	i	13%	i
COc1cccc(-n2c(-c3ccco3)nc3c(cnn3-c3ccc(C)cc3)c2=O)c1	.	15µM*	15µM*	i	.	?
O=C1OC[C@@H]2CCCN2C(=O)[C@@H](CC(=O)N(CCO)Cc2ccccc2)C/C=C\C[C@@H]1Cc1ccc(F)cc1	0%	23µM*	?	i	15%	i

Source: PubChem BioAssay (National Center for Advancing Translational Sciences (NCATS))
